From PubChem BioAssay AID588397 (National Center for Advancing Translational Sciences (NCATS), 2011)
Among all 1,300 compounds or so, about 1,000 (77%) were called active. Another 7% or so got no clear call; they are omitted. The set was probably picked from earlier hits. The list shows a part of the results. Unmarked numbers belong to inactive results. The call rests on the fitted dose curve; in most records, active means well fitted inhibition curve with a large enough effect; inconclusive means small, poorly fitted or top-dose-only effect; inactive means no such curve, though single readings can be large or run the other way.

test: qHTS of small molecules that selectively kill Giardia lamblia: Hit Validation.;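 further: viability measured as ATP content by luminescence so killing lowers signal; trophozoites exposed to compounds for 48 h anaerobically at 37 °C; nearly all actives have a fitted effect of over 65% in size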; details: Giardia lamblia trophozoite viability, dose-response; series mostly up to 38.3 µM; activity change, negative = killing: at the top concentration
Outline: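 Anaerobic 48 hrs incubation at 37 deg C of 100 trophozoites/well with test compounds; ATPLite 1-Step luminescence, 15-30 min RT, reports cellular ATP as viability.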
On the % scale 0 is the no-effect control and ±100 the full control effect; potency means the concentration at half of the fitted maximal effect.

Structure (SMILES)	Potency	activity change, negative = killing [%]
COc1ccccc1C1C([N+](=O)[O-])=CC([N+](=O)[O-])=CN1C (stereo not drawn)	2590 nM (active)	–
COc1ccc(CC(=O)NCC(=O)Nc2ccccc2Br)cc1	–	-17.5
CC(NCCN(C)C)C1CCC2C3CCc4cc(O)ccc4C3CCC12C (stereo not drawn)	1160 nM (active)	–
O=[N+]([O-])c1ccc(CN2CCN(c3ccccc3Cl)CC2)o1	650 nM (active)	–
Cc1ccc(CCN=c2c([N+](=O)[O-])nn(-c3ccccc3)n2O)cc1	7290 nM (active)	–
N/C(=N\OC(=O)c1ccc(Cl)cc1[N+](=O)[O-])c1ccccn1	8180 nM (active)	–
CCc1ccc2nc3sc(C(=O)O)cc3cc2c1	10300 nM (active)	–
O=C1NC(=O)/C(=C\c2ccc(Oc3ccc([N+](=O)[O-])cn3)cc2)S1	9180 nM (active)	–
O=c1c([N+](=O)[O-])cccn1Cc1cccc(Br)c1	2050 nM (active)	–
CCOC(=O)C1=C(C)NC(=O)NC1c1ccc([N+](=O)[O-])o1 (stereo not drawn)	1160 nM (active)	–
COC1C(OC(=O)/C=C/C=C/C=C/C=C/C(=O)O)CCC2(CO2)C1C1(C)OC1CC=C(C)C (stereo not drawn) (tested in a mixture with another compound)	1.5 nM (active)	–
Cc1ccc(C)c(N2CCN(C(=S)Nc3ccc4nc(N5CCN(C)CC5)cc(C)c4c3)CC2)c1	1300 nM (active)	–
COc1ccc(C(=O)COC(=O)c2ccccc2NS(=O)(=O)c2ccc(O)c([N+](=O)[O-])c2)cc1	1450 nM (active)	–
Cc1c(Cl)cccc1NC(=O)CCCn1cnc([N+](=O)[O-])n1	4100 nM (active)	–
Cc1ccc(C2=NCCn3c2c2ccc(C(F)(F)F)cc2[n+]3[O-])cc1	130 nM (active)	–
CC(C)(C)c1cc(C(=O)N/N=C/c2ccc([N+](=O)[O-])s2)n[nH]1	3650 nM (active)	–
Cc1c[nH]c(=O)c([N+](=O)[O-])c1	8180 nM (active)	–
O=C(Nc1ccc2c(c1)OCCO2)c1ccc(Br)o1	5160 nM (active)	–
COc1ccccc1NC(=O)C(=O)N/N=C/c1ccc([N+](=O)[O-])s1	2050 nM (active)	–
COc1ccc(Cc2noc(CN(C)Cc3ccc(-n4cccn4)cc3)n2)cc1OC	–	-6.65
Cc1cc(C(=O)N/N=C/c2ccc([N+](=O)[O-])s2)n[nH]1	2310 nM (active)	–
CCN1C(=O)[C@H]2[C@H]3CN=C(SCc4ccccc4)N3[C@@](Cc3ccccc3)(C(=O)OC)[C@H]2C1=O	–	13.6
Cc1cccc(N2CCN(C(=S)Nc3ccc4nc(N5CCN(C)CC5)cc(C)c4c3)CC2C)c1 (stereo not drawn)	4100 nM (active)	–
O=C(Nc1cccnc1)c1ccc([N+](=O)[O-])s1	2050 nM (active)	–
Cc1cnc([N+](=O)[O-])n1CCOC(=O)c1cccc(F)c1	1160 nM (active)	–
O=C(Nc1cccc2ccccc12)C12CC3CC(C1)CC(n1cnc([N+](=O)[O-])n1)(C3)C2	3650 nM (active)	–
COc1ccc(-c2cc3nc[nH]c(=O)c3s2)cc1	4600 nM (active)	–
O=C(CNC(=O)Cc1ccccc1)N=Nc1c(O)[nH]c2ccc(Br)cc12	–	-12.8
